Pf growth 48h: inhibits P. falciparum growth in the first generation, 48 h; 310,000 tested, 5.9% active; AID 504832; P. falciparum luciferase growth in erythrocytes, 48 h; Potency, µM (highest dose often 28.7 µM), inactives show at the top dose activity change, negative = inhibition, hits mostly inhibitors; further: on the % scale 0 is the no-effect control and ±100 the full control effect
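In quantitative HTS format, infected erythrocytes bearing luciferase-reporter parasites were treated for a single generation at 37 C. Luminescence after adding detection reagent served as the growth measure.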
Sm TGR inh: S. mansoni TGR enzyme inhibition. Q962Y6. purified TGR, DTNB reduction, TNB absorbance 405 nm. Potency, µM (titrated, usually from 114 µM), for inactives: at the highest dose activity change, negative = inhibition, hits mostly inhibitors. 360,000 tested, 3% active; further: on the % scale 0 is the no-effect control and ±100 the full control effect; nearly all actives have a fitted effect of over 60% in size
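TGR 20 nM + NADPH 100 uM (dispensed conc.), cpd preinc 15 min RT; start with NADPH (500 uM addition) then DTNB (15 mM addition). Kinetic TNB absorbance, 405 nm filter. Four-parameter Hill fit across titration.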
Pf growth 96h: inhibits malaria parasite growth, 96 h. P. falciparum luciferase reporter growth, 96 h. Potency, µM (highest dose often 28.7 µM), inactives show top-dose activity change, negative = inhibition, actives largely listed as inhibitors. 320,000 tested, 6.9% active; further: on the % scale 0 is the no-effect control and ±100 the full control effect
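P. falciparum expressing integrated firefly luciferase, in erythrocytes at 2% hematocrit, 0.05% parasitemia, incubated with compounds 96 h at 37 C, 5% CO2. Growth inhibition read as loss of luminescence; two-generation exposure targets delayed-death apicoplast inhibitors.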
SARS PLP yeast: SARS-CoV PLP inhibition in yeast; S. cerevisiae expressing SARS-CoV PLpro, growth rescue; Potency, µM (titrated, usually from 32.9 µM), for inactives: top-dose activity, positive = growth rescue, most hits filed as activators; 330,000 tested, 0.19% active; calls by dose curve; further: 0% is about no effect; nearly all actives have a fitted effect of over 55% in size
The depositor's hits bear a star; u = inconclusive; x = no result given; [ ] = another dose, or the depositor's remark. Compounds with a hit are over-represented: about 12% of the library has one in this group of screens. Unless noted, the call rests on the fitted dose curve; in most records, active means well fitted curve in the direction sought with a large enough effect; inconclusive means small, poorly fitted or top-dose-only effect, or another doubt; inactive means no such curve, though single readings can be large; an effect the other way counts as inactive or inconclusive. Potency means the concentration at half of the fitted maximal effect.

SMILES	Pf growth 48h	Sm TGR inh	Pf growth 96h	SARS PLP yeast
CC1CCN(S(=O)(=O)c2cc(C(=O)NCc3ccc(F)cc3)n(C)c2)CC1	x	1.1%	x	x
COc1ccc(CNC(=O)c2[nH]c(C)c(C(C)=O)c2C)cc1	14.7µM*	1.9%	u	-2.0%
CC1(C)CC(NC(=O)c2ccc(-c3ccc([N+](=O)[O-])cc3)o2)CC(C)(C)N1	10.4µM*	39.8µM*	u	3.0%
COc1ccc(Cl)cc1NC(=O)c1nn(-c2ccc(C)cc2)c(=O)n(C)c1=O	x	1.1%	x	x
COc1ccc(-c2cc(C(=O)NCCN3CCOCC3)c3ccccc3n2)cc1	-14.1%	-9.7%	x	0.2%
CC(=O)Oc1ccc2ccccc2c1C(NC(=O)Cc1ccccc1)c1ccccc1 (stereo not drawn)	4.15µM*	4.7%	u	-10.9%
CCN(CC)S(=O)(=O)c1ccc(N/N=C/c2cc(OC)ccc2O)nc1	4.65µM*	-0.5%	8.28µM*	0.3%
CCOC(=O)c1ccc(NC(=O)CN2Cc3ccccc3C2=O)cc1	x	-3.5%	x	x
COc1ccc(C(=O)/C=C/c2ccccc2)c(O)c1	33.9%	-14.1%	53.2%	-14.2%
N/C(=N\OC(=O)c1ccc(=O)n(Cc2ccc(Cl)cc2)c1)c1ccccn1	11.7µM*	-2.2%	13.1µM*	-5.5%
O=C(NC(=S)Nc1nc(-c2ccccc2)cs1)c1cccnc1	-23.0%	-16.0%	11.7µM*	-1.8%
O=C(C[n+]1cn(C(F)F)c2ccccc21)c1ccc(OC(F)F)cc1	-4.9%	7.08µM*	27.0%	-1.6%
CC(=O)N1c2ccc(S(=O)(=O)N3CCCCCC3)cc2CC1C(=O)NC(C)C (stereo not drawn)	x	-1.0%	x	x
Cc1ccc(-c2nc3scc(CCNS(=O)(=O)c4c(C)noc4C)n3n2)cc1	x	-2.7%	x	x
CCOC(=O)c1c(C)n(C)c2ccc(OCC(O)CN3CCN(C)CC3)cc12 (stereo not drawn)	x	1.5%	-21.3%	3.2%
CC(C)(C)c1ccc(C(=O)Nc2ccc(S(=O)(=O)Nc3cnc4ccccc4n3)cc2)cc1	13.1µM*	0.5%	9.4%	-0.5%
Cc1cc(C)c(NC(=O)CN(C2CCCCC2)C2CCCCC2)c(C)c1	u	-4.2%	x	-5.0%
N#C/C(=C/c1cn(-c2ccccc2)nc1-c1cccc(S(=O)(=O)N2CCCC2)c1)C(=O)NCc1ccco1	10.4µM*	u	10.4µM*	-1.0%
O=C(NCc1ccccc1Br)c1ccc2c(c1)OCCO2	5.8%	0.9%	-8.4%	-3.1%
COc1cccc(N2CCN(C(=O)CC(C)(C)CC3=NS(=O)(=O)c4ccccc4N3)CC2)c1	u	7.4%	u	-4.2%
c1ccn(-c2ncnc3sc4c(c23)CCCC4)c1	x	-26.8%[11.4 µM]	u	3.4%
COc1ccc(NC(=O)CSc2nc3c([nH]c4ccccc43)c(=O)n2-c2ccccc2)c(OC)c1	x	8.4%	x	x
CC(C)(C)NCC(O)COc1ccccc1C1CCCC1 (stereo not drawn)	2.62µM*	6.5%	5.22µM*	x
COC(=O)[C@@H]1CC[C@H](C)[C@@H](c2ccc(C)cc2)N1C(=O)c1ccc(/C=N/OC[C@@H](O)[C@H]2O[C@@H]3OC(C)(C)O[C@@H]3[C@H]2O)cc1	u	-14.2%	u	-3.8%
Cc1ccc(C(c2nnnn2C2CCCC2)N2c3ccccc3CC2C)cc1 (stereo not drawn)	13.1µM*	-10.7%	u	-38.4%
SMILES	Pf growth 48h	Sm TGR inh	Pf growth 96h	SARS PLP yeast
CSc1ncc(Cl)c(C(=O)Nc2nnc(SC/C=C/c3ccccc3)s2)n1	19.4%	41.1%	x	-4.8%
CC/C(=N\NC(=O)c1cccnc1)c1ccc2c(c1)OCCO2	-11.0%	0.8%	0.928µM*	0.5%
CCCCOc1ccc(Br)cc1CSC(=N)N	4.65µM*	-1.7%	u	-15.4%
Cc1ccc(NC(=O)CCS(=O)(=O)c2ccc(Br)s2)c(Br)c1	x	3.3%	x	x
O=P(C(Cl)Cl)(N1CCOCC1)N1CCOCC1	10.0%	-8.3%	30.7%	-7.2%
O=C(Nc1ccc2nc(SCCOc3ccccc3Cl)sc2c1)c1cccs1	x	0.4%	x	x
O=c1c2ccccc2nc(/C=C/c2ccccc2)n1-c1ccccc1O	9.28µM*	-12.0%	u	-8.5%
COCCCn1c(N)c(C(=O)OC(C)COC)c2nc3ccccc3nc21 (stereo not drawn)	-9.4%	-16.6%	u	-4.0%
Cc1ccc2c(N)c(C(=O)N(c3ccccc3)c3ccccc3)sc2n1	9.28µM*	-10.1%	u	-7.0%
Clc1ccc([C@H](Cn2ccnc2)OCc2csc3c(Cl)cccc23)c(Cl)c1	u	x	5.73µM*	x
Cc1cccc([N+](=O)[O-])c1NC(=O)CN(Cc1ccccc1)Cc1ccccc1	u	-11.8%	8.28µM*	0.0%
Cc1cccc(/C(N)=N/OC(=O)N2CCOCC2)c1	u	16.6%	2.62µM*	-19.1%
CC(C)(C)c1ccc(OCC(=O)Nc2c(C(=O)c3ccc(F)cc3)oc3ccccc23)cc1	x	4.2%	x	x
Cc1ccc(C(C)C)c(OCC(=O)N2CCN(Cc3nc4cc([N+](=O)[O-])ccc4n3C)CC2)c1	-7.3%	-7.9%	11.7µM*	-62.8%
CN(C)c1ccc(N=Nc2nc3ccccc3n2C)cc1	4.0%	-16.4%	u	-13.9%
CCN1/C(=C2\OC(=S)N(C)C2=O)C=Cc2ccccc21	11.2%	-2.2%	47.1%	-3.9%
O=C(COc1ccc([N+](=O)[O-])cc1)NCC(c1cccs1)N1CCOCC1 (stereo not drawn)	u	-1.5%	-12.2%	-4.6%
O=C(NCC1CCCO1)c1ccc(/C=N/O)nc1 (stereo not drawn)	0.2%	-0.5%	14.7µM*	-14.9%
CCCCNc1c(-c2cccc(-c3ccc(OC)cc3)c2)nc2cc(C)ccn12	x	x	x	-3.4%
COc1ccc([C@@H]2[C@@H]3C(=O)N(C(C)(C)C)C(=O)[C@@H]3[C@]3(CC(C)C)C(=O)N(c4ccc(C(F)(F)F)cc4)C(=O)N23)cc1	11.7µM*	0.9%	3.7µM*	11.2%
Cc1ccc(C(=O)NC(=S)Nc2ccc(N3CCOCC3)cc2)cc1C	-2.9%	-26.5%	u	-1.3%
COc1ccc(Cn2nnc(C(=O)Nc3ccc4c(c3)OCCO4)c2N)cc1Br	-17.5%	-18.0%	11.7µM*	5.7%
CCCCc1nc(S(=O)(=O)c2ccc(Cl)cc2)c(N2CCOCC2)o1	50.9%	7.94µM*	-25.6%	12.8%
COc1ccccc1N1C(=O)C=C(Sc2nc(C)cc(C)n2)C1=O	u	1µM*	u	0.2%
CC1CN(Cc2cc(=O)n3ccsc3n2)CC(C)O1 (stereo not drawn)	18.4%	-14.4%	11.7µM*	-2.0%
COc1ccc(NC(=O)N2CCOc3ccc(Cl)cc32)cc1	x	-15.2%	x	x
COC(=O)Nc1c(-c2ccccc2)nc2ccc(C)cn12	6.2%	-0.5%	4.65µM*	4.7%
